The full data set covers some 21,000 targets. This sample favours those with the largest changes.
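Also: competitive profiling in live THP-1 cells: cysteine peptides tagged with an iodoacetamide desthiobiotin (IA-DTB) probe, intensity after compound treatment relative to DMSO-treated cells.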

Chain of UniProt P01130 (P01130 whole entry, looked up): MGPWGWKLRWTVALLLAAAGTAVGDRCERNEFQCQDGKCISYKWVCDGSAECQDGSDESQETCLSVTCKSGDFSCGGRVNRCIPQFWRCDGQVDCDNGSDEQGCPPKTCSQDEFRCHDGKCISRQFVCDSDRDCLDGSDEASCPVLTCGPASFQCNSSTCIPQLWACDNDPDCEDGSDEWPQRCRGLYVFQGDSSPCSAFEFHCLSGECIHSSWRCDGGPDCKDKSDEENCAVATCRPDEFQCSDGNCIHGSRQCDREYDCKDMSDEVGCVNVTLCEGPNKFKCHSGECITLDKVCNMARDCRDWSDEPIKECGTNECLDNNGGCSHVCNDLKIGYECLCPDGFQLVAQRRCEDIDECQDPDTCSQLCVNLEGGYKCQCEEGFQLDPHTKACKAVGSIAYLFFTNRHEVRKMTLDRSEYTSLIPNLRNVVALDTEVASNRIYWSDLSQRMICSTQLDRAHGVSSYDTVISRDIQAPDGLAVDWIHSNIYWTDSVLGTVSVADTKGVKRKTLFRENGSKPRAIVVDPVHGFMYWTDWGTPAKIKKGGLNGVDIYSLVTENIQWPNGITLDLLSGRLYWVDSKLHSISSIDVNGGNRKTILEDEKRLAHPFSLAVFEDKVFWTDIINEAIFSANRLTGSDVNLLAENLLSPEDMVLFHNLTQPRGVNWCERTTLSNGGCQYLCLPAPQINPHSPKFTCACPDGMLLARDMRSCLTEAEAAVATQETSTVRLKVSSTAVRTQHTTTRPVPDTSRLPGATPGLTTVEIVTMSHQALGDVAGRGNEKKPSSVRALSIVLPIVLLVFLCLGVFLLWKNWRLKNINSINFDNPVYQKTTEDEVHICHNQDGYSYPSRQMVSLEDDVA
Chain of UniProt Q96CX2 (Q96CX2 whole entry): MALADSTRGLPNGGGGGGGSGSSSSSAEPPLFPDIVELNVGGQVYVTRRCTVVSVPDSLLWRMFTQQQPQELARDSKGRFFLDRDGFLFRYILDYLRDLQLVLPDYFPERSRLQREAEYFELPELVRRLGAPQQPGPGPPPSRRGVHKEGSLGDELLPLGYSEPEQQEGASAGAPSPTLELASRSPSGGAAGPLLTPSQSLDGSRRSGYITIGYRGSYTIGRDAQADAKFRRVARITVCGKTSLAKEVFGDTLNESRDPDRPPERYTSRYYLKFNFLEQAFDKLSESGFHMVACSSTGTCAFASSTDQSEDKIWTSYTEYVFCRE
Chain of UniProt Q9Y4C1 (Q9Y4C1 whole entry, looked up): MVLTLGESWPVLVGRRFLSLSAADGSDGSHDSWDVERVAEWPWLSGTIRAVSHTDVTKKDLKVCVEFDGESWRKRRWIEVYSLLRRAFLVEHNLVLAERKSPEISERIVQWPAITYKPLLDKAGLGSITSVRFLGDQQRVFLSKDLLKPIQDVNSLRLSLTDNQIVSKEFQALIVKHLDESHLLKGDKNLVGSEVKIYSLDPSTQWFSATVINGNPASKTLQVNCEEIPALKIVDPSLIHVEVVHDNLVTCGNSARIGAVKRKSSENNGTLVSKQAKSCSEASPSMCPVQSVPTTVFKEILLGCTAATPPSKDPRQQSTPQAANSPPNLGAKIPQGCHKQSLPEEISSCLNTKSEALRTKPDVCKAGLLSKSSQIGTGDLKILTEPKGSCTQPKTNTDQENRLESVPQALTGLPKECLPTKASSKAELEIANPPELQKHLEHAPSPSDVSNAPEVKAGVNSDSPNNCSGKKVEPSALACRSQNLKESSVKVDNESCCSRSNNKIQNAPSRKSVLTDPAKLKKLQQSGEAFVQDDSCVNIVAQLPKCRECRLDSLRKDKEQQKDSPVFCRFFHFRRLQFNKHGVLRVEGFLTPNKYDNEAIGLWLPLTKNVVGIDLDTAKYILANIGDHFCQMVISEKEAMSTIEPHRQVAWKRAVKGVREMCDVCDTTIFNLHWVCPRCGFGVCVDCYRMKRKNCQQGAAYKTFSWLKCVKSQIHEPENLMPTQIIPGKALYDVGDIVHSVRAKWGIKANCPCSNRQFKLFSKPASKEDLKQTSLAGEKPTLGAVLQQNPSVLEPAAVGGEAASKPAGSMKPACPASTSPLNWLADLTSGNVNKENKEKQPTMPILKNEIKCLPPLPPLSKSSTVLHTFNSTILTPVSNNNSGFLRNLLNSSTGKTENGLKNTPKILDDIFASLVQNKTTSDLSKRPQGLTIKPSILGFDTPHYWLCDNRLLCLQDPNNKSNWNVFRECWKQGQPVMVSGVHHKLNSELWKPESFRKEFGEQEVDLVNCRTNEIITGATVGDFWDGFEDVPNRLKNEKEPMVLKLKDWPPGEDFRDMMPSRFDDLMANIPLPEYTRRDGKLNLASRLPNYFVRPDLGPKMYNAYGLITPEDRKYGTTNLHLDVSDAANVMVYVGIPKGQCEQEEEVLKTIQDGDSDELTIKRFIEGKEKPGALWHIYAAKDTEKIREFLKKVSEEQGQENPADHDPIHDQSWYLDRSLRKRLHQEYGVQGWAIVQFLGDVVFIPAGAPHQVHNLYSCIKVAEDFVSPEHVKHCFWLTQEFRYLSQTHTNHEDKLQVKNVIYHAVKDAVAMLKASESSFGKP
Chain of UniProt P11717 (P11717 whole entry, looked up): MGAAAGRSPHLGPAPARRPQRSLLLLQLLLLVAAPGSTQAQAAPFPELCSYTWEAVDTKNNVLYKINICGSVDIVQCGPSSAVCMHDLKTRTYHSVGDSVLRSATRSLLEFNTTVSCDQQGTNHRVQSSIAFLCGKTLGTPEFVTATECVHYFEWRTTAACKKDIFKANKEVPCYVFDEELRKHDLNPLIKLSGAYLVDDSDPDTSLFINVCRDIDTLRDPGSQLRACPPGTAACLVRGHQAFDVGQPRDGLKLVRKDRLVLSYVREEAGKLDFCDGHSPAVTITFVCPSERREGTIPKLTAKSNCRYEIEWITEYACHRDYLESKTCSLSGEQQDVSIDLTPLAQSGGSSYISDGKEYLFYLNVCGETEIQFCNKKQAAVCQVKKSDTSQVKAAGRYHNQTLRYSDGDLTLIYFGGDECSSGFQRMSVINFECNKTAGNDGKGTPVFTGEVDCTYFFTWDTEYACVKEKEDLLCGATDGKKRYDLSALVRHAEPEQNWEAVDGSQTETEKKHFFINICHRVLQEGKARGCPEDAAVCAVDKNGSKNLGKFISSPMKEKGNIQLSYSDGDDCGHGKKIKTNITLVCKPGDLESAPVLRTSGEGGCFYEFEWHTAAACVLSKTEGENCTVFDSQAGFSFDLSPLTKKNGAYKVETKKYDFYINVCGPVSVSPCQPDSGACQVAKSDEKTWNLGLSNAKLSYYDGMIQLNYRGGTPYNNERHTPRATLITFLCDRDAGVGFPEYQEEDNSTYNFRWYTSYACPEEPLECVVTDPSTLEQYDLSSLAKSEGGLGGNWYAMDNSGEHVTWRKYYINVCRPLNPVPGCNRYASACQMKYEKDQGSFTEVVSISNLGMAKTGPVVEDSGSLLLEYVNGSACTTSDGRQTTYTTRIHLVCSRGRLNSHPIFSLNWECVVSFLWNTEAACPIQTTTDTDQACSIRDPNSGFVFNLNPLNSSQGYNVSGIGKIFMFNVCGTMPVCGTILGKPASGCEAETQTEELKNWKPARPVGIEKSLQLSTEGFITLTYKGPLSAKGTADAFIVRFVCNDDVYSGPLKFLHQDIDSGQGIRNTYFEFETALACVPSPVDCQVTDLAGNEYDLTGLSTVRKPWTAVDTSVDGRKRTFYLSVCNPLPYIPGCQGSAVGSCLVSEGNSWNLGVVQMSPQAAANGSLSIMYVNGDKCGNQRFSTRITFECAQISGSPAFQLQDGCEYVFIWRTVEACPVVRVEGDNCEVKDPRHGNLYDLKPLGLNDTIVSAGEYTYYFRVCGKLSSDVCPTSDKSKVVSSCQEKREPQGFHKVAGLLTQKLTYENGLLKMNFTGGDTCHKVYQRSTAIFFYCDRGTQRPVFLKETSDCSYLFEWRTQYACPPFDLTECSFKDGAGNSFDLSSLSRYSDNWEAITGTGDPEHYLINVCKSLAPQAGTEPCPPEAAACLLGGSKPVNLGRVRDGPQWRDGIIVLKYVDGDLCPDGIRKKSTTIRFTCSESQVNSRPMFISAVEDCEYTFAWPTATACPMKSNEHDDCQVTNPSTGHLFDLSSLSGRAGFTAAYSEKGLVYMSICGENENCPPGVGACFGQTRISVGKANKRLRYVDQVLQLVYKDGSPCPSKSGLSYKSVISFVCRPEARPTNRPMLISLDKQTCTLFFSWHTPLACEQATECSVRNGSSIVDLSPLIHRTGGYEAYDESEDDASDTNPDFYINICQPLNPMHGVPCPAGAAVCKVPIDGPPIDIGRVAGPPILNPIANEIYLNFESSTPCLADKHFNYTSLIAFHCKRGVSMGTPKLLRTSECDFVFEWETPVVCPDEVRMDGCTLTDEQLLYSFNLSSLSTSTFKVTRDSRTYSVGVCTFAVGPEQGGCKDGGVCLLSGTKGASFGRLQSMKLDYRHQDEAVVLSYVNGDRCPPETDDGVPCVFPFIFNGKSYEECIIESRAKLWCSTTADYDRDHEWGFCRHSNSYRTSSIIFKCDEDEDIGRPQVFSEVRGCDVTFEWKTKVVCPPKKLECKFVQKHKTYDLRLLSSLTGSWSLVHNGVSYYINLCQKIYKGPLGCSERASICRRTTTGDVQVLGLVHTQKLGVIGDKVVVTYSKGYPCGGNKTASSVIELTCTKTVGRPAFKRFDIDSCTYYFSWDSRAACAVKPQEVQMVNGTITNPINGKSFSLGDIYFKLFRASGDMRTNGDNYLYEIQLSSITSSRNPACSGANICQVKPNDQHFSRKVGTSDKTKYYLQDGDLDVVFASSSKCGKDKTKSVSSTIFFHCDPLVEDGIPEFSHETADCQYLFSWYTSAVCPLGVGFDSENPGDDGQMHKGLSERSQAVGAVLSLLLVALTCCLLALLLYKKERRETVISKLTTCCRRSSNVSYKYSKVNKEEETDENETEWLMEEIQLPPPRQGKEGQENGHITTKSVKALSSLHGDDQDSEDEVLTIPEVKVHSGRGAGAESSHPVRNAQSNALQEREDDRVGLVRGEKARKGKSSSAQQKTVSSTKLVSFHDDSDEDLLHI

Compound in the first test: Cc1cc(ccc1-c1ccccc1)C(=O)N1CCCN(CC1)C(=O)CCl [compound 10]
In words: probe-labelled cysteine peptide fold change vs DMSO (competition) (log2 fold change); higher = less target engagement (more negative = stronger competition). To be noted: 10 µM; THP-1; incubation time: 4 h.
With “HSP90AA1_P07900_598_LVTSPCCIVTSTYGWTANMER (UniProt P07900)”, the “probe-labelled cysteine peptide fold change” value was -0.00946.
For the target “IPO4_Q8TEX9_726_AAHEALGQFCCALHK (UniProt Q8TEX9)”, the “probe-labelled cysteine peptide fold change” value was -0.0691.
“LAP3_P28838_376_LILADALCYAHTFNPK (UniProt P28838)”: the “probe-labelled cysteine peptide fold change” value is 0.0434.
Regarding “KPNB1_Q14974_765_ESCLEAYTGIVQGLKGDQENVHPDVMLVQPR (UniProt Q14974)”, the “probe-labelled cysteine peptide fold change” value turned out to be 0.414.
For “KRT75_O95678_460_LLEGEECR<|>NEFH_P12036_411_LLEGEECR<|>KRT76_Q7RTS7_494_LLEGEECR<|>KRT74_Q86Y46_451_LLEGEECR<|>KRT73_Q8N1N4_443_LLEGEECR<|>KRT78_P02538_422_LLEGEECR<|>KRT6A_P13647_474_LLEGEECR<|>KRT6B_P35908_474_LLEGEECR<|>KRT5_P48668_479_LLEGEECR (UniProt P48668+P35908+P13647+Q86Y46+P02538+Q7RTS7+P12036+Q8N1N4+O95678)”, the “probe-labelled cysteine peptide fold change” value is 1.25.
As to “LANCL2_Q9NS86_248_CPLLYQWHR (UniProt Q9NS86)”, the “probe-labelled cysteine peptide fold change” value is -0.115.
Still for that read-out and setting: the figure for “IPO4_Q8TEX9_726_KAAHEALGQFCCALHK (UniProt Q8TEX9)” is -0.0458; for “HNRNPU_Q00839_648_GNFTLPEVAECFDEITYVELQK (UniProt Q00839)” it is 0.16.
“IMPACT_Q9P2X3_195_STFQAHLAPVVCPK (UniProt Q9P2X3)”: the “probe-labelled cysteine peptide fold change” value was -0.422.
On to “HSPA4L_O95757_540_CHAEHTPEEEIDHTGAK (UniProt O95757)”, for which the “probe-labelled cysteine peptide fold change” value was -0.0538.
Consider “KCTD12_Q96CX2_50_CTVVSVPDSLLWR (UniProt Q96CX2)”, for which the “probe-labelled cysteine peptide fold change” value was found to be 0.0972.
For “KIDINS220_Q9ULH0_867_FLVTSATNGDVPCSDTTGIQEDADRR (UniProt Q9ULH0)”, the “probe-labelled cysteine peptide fold change” value was -0.0872.
Same read-out and setting: the figure for “LDLR_P01130_377+379_CQCEEGFQLDPHTK (UniProt P01130)” is -0.198; for “IARS_P41252_400_LLVATTFTHSYPFCWR (UniProt P41252)” it is 0.0125.
For “KPNB1_Q14974_392_DAAVMAFGCILEGPEPSQLK (UniProt Q14974)”, the “probe-labelled cysteine peptide fold change” value is 0.132.
With “KPNA5_O15131_238_NAVWALSNLCR<|>KPNA6_O60684_238_NAVWALSNLCR<|>KPNA1_P52294_240_NAVWALSNLCR (UniProt P52294+O60684+O15131)”, the “probe-labelled cysteine peptide fold change” value worked out at 0.0157.
Consider “HSPH1_Q92598_796_ELNNTCEPVVTQPKPK (UniProt Q92598)”, for which the “probe-labelled cysteine peptide fold change” value stood at 0.108.
“HNRNPLL_Q8WVV9_505_TLSGLLEWECKTDAVEALTALNHYQIR (UniProt Q8WVV9)”: the “probe-labelled cysteine peptide fold change” value was -0.0924.
For the target “ILF2_Q12905_37_PFVPHIPFDFYLCEMAFPR (UniProt Q12905)”, the “probe-labelled cysteine peptide fold change” value was 0.0684.
As to “ITGB2_P05107_472_CDTGYIGK (UniProt P05107)”, the “probe-labelled cysteine peptide fold change” value was determined as 0.101.
Consider “KDM4C_Q9H3R0_14_MEVAEVESPLNPSCK (UniProt Q9H3R0)”, for which the “probe-labelled cysteine peptide fold change” value is 0.236.
Same read-out and setting: the figure for “KPNA6_O60684_427_YLVSLGCIKPLCDLLTVMDSK (UniProt O60684)” is -0.101.
Still for that read-out and setting: the figure for “IQGAP1_P46940_57_RWMEACLGEDLPPTTELEEGLR (UniProt P46940)” is 0.00789; for “HMOX2_P30519_265_CPFYAAEQDK (UniProt P30519)” it is -0.451; for “IDH3A_P50213_331_IEAACFATIK (UniProt P50213)” it is 0.303.
For “IKBKB_O14920_716_KSEELVAEAHNLCTLLENAIQDTVR (UniProt O14920)”, the “probe-labelled cysteine peptide fold change” value is 0.0153.
With “HSP90AB1_P08238_412_CLELFSELAEDK (UniProt P08238)”, the “probe-labelled cysteine peptide fold change” value worked out at 0.16.
On to “HSD17B11_Q8NBQ5_215+217_TTCLCPNFVNTGFIK (UniProt Q8NBQ5)”, for which the “probe-labelled cysteine peptide fold change” value amounted to 0.115.
As to “IKZF1_Q13422_175+178_CHLCNYACR (UniProt Q13422)”, the “probe-labelled cysteine peptide fold change” value was -0.0534.
On to “KDM3A_Q9Y4C1_467_AGVNSDSPNNCSGK (UniProt Q9Y4C1)”, for which the “probe-labelled cysteine peptide fold change” value was -0.0265.
Regarding “IL1RAP_Q9NPH3_332_SYVCHAR (UniProt Q9NPH3)”, the “probe-labelled cysteine peptide fold change” value was -0.0813.
The same measure, in the same setting: the figure for “LDHD_Q86WU2_63_CEPPDAVVWPQNVEQVSR (UniProt Q86WU2)” is -0.334; for “HSP90AA1_P07900_597+598_LVTSPCCIVTSTYGWTANMER (UniProt P07900)” it is 0.115; for “IGF2R_P11717_1856_DGGVCLLSGTK (UniProt P11717)” it is -0.0968.
Still for that read-out and setting: the figure for “HNRNPK_P61978_184+185_LFQECCPHSTDRVVLIGGKPDR (UniProt P61978)” is -0.234; for “IFI16_Q16666_737_LTCFELAPK (UniProt Q16666)” it is -0.11.

The test is the same for the next values; noted with them: 50 µM; THP-1; incubation time: 4 h.
Regarding “HSP90AA1_P07900_598_LVTSPCCIVTSTYGWTANMER (UniProt P07900)”, the “probe-labelled cysteine peptide fold change” value amounted to 0.102.
For the target “IPO4_Q8TEX9_726_AAHEALGQFCCALHK (UniProt Q8TEX9)”, the “probe-labelled cysteine peptide fold change” value is -0.471.
For “LAP3_P28838_376_LILADALCYAHTFNPK (UniProt P28838)”, the “probe-labelled cysteine peptide fold change” value amounted to 0.0196.
Regarding “KPNB1_Q14974_765_ESCLEAYTGIVQGLKGDQENVHPDVMLVQPR (UniProt Q14974)”, the “probe-labelled cysteine peptide fold change” value is -0.185.
Take “KRT75_O95678_460_LLEGEECR<|>NEFH_P12036_411_LLEGEECR<|>KRT76_Q7RTS7_494_LLEGEECR<|>KRT74_Q86Y46_451_LLEGEECR<|>KRT73_Q8N1N4_443_LLEGEECR<|>KRT78_P02538_422_LLEGEECR<|>KRT6A_P13647_474_LLEGEECR<|>KRT6B_P35908_474_LLEGEECR<|>KRT5_P48668_479_LLEGEECR (UniProt P48668+P35908+P13647+Q86Y46+P02538+Q7RTS7+P12036+Q8N1N4+O95678)”: the “probe-labelled cysteine peptide fold change” value was determined as 0.392.
The same measure, in the same setting: for “LANCL2_Q9NS86_248_CPLLYQWHR (UniProt Q9NS86)” the value was 0.026; for “IPO4_Q8TEX9_726_KAAHEALGQFCCALHK (UniProt Q8TEX9)”, -0.126; for “HNRNPU_Q00839_648_GNFTLPEVAECFDEITYVELQK (UniProt Q00839)”, 0.0148.
On to “IMPACT_Q9P2X3_195_STFQAHLAPVVCPK (UniProt Q9P2X3)”, for which the “probe-labelled cysteine peptide fold change” value was -1.61.
On to “HSPA4L_O95757_540_CHAEHTPEEEIDHTGAK (UniProt O95757)”, for which the “probe-labelled cysteine peptide fold change” value was -0.483.
On to “KCTD12_Q96CX2_50_CTVVSVPDSLLWR (UniProt Q96CX2)”, for which the “probe-labelled cysteine peptide fold change” value was -0.28.
Same read-out and setting: the figure for “KIDINS220_Q9ULH0_867_FLVTSATNGDVPCSDTTGIQEDADRR (UniProt Q9ULH0)” is -0.0611.
In the case of “LDLR_P01130_377+379_CQCEEGFQLDPHTK (UniProt P01130)”, the “probe-labelled cysteine peptide fold change” value was 0.243.
In the case of “IARS_P41252_400_LLVATTFTHSYPFCWR (UniProt P41252)”, the “probe-labelled cysteine peptide fold change” value is 0.177.
On the same count and under the same terms, for “KPNB1_Q14974_392_DAAVMAFGCILEGPEPSQLK (UniProt Q14974)” the value was 0.441.
For “KPNA5_O15131_238_NAVWALSNLCR<|>KPNA6_O60684_238_NAVWALSNLCR<|>KPNA1_P52294_240_NAVWALSNLCR (UniProt P52294+O60684+O15131)”, the “probe-labelled cysteine peptide fold change” value is -0.339.
“HSPH1_Q92598_796_ELNNTCEPVVTQPKPK (UniProt Q92598)”: the “probe-labelled cysteine peptide fold change” value was -0.8.
In the case of “HNRNPLL_Q8WVV9_505_TLSGLLEWECKTDAVEALTALNHYQIR (UniProt Q8WVV9)”, the “probe-labelled cysteine peptide fold change” value is -0.402.
For “ILF2_Q12905_37_PFVPHIPFDFYLCEMAFPR (UniProt Q12905)”, the “probe-labelled cysteine peptide fold change” value amounted to 0.31.
As for “ITGB2_P05107_472_CDTGYIGK (UniProt P05107)”, the “probe-labelled cysteine peptide fold change” value was -0.117.
Same read-out and setting: the figure for “KDM4C_Q9H3R0_14_MEVAEVESPLNPSCK (UniProt Q9H3R0)” is 0.0354; for “KPNA6_O60684_427_YLVSLGCIKPLCDLLTVMDSK (UniProt O60684)” it is -0.85; for “IQGAP1_P46940_57_RWMEACLGEDLPPTTELEEGLR (UniProt P46940)” it is 0.0214.
With “HMOX2_P30519_265_CPFYAAEQDK (UniProt P30519)”, the “probe-labelled cysteine peptide fold change” value was -2.31.
On the same count and under the same terms, the figure for “IDH3A_P50213_331_IEAACFATIK (UniProt P50213)” is 0.39; for “IKBKB_O14920_716_KSEELVAEAHNLCTLLENAIQDTVR (UniProt O14920)” it is -0.00819; for “HSP90AB1_P08238_412_CLELFSELAEDK (UniProt P08238)” it is 0.151.
For “HSD17B11_Q8NBQ5_215+217_TTCLCPNFVNTGFIK (UniProt Q8NBQ5)”, the “probe-labelled cysteine peptide fold change” value was -0.449.
With “IKZF1_Q13422_175+178_CHLCNYACR (UniProt Q13422)”, the “probe-labelled cysteine peptide fold change” value is -0.482.
For “KDM3A_Q9Y4C1_467_AGVNSDSPNNCSGK (UniProt Q9Y4C1)”, the “probe-labelled cysteine peptide fold change” value amounted to 0.0124.
Regarding “IL1RAP_Q9NPH3_332_SYVCHAR (UniProt Q9NPH3)”, the “probe-labelled cysteine peptide fold change” value is -0.034.
On to “LDHD_Q86WU2_63_CEPPDAVVWPQNVEQVSR (UniProt Q86WU2)”, for which the “probe-labelled cysteine peptide fold change” value was determined as 0.36.
Turning to “HSP90AA1_P07900_597+598_LVTSPCCIVTSTYGWTANMER (UniProt P07900)”, the “probe-labelled cysteine peptide fold change” value was -0.354.
On the same count and under the same terms, the figure for “IGF2R_P11717_1856_DGGVCLLSGTK (UniProt P11717)” is -0.169; for “HNRNPK_P61978_184+185_LFQECCPHSTDRVVLIGGKPDR (UniProt P61978)” it is -1.28.
With “IFI16_Q16666_737_LTCFELAPK (UniProt Q16666)”, the “probe-labelled cysteine peptide fold change” value is -0.0776.

Source of the values: the supplement of paper PMC12067093, “Discovery and optimisation of a covalent ligand for TRIM25 and its application to targeted protein ubiquitination” (Chemical Science, 2025).
